# Source: article PMC8384837, “Expanding the binding specificity for RNA recognition by a PUF domain”
# How the values were obtained:
# Test in all cases: yeast three-hybrid, YBZ-1, SC-Leu-His + 0.5 mM 3-AT, 4 days
# Conditions in all cases: tags: N-Gal4 AD-HA kept; label: inside an RPR1-promoter hybrid RNA with tandem MS2 sites; ssRNA
# PUM1 PUF domain R2-KRG = PUM1 PUF domain R2-KRG (Homo sapiens, UniProt Q14671 828-1176, N899K;Y900R;Q903G)
# Procedure, shortened: (§1)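 Repeat regions from input (SC-Leu) and selection (SC-Leu-His + 0.5 mM 3-AT) plates were PCR-amplified and Illumina-sequenced after four days of growth. The cells were strain YBZ-1 with a LexA–MS2 coat fusion and a HIS3 reporter, co-expressing Pumilio-1 PUF domain libraries and matching RNA elements from a centromeric plasmid. The interaction score is the log change in variant frequency from input to selection, taken in log2 with a pseudocount of 1 for absent variants.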
# PUM1 PUF domain R7-KYN = PUM1 PUF domain R7-KYN (Homo sapiens, UniProt Q14671 828-1176, S1079K;N1080Y;E1083N)
# Procedure, shortened: as §1
# PUM1 PUF domain R3-IRT = PUM1 PUF domain R3-IRT (Homo sapiens, UniProt Q14671 828-1176, C935I;Q939T)
# Procedure, shortened: as §1
# PUM1 PUF domain R6-IYL = target: T1, PUM1 PUF domain R6-IYL (Homo sapiens, UniProt Q14671 828-1176, N1043I;Q1047L)
# T1 sequence: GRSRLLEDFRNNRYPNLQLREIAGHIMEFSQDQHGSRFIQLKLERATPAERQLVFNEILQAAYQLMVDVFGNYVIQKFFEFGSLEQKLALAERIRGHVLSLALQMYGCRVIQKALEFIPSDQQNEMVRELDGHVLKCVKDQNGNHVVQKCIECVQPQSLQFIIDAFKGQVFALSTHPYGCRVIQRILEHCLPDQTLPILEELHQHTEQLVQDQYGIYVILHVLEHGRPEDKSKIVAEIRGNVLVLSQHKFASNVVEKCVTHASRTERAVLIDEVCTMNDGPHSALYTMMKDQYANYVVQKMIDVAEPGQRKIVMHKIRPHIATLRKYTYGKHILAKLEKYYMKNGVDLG
# Procedure, shortened: as §1
# PUM1 PUF domain R4-DWR = PUM1 PUF domain R4-DWR (Homo sapiens, UniProt Q14671 828-1176, N971D;H972W;Q975R)
# Procedure, shortened: as §1
# PUM1 PUF domain R7-LSS = PUM1 PUF domain R7-LSS (Homo sapiens, UniProt Q14671 828-1176, S1079L;N1080S;E1083S)
# Procedure, shortened: as §1
# PUM1 PUF domain R1-KGM = PUM1 PUF domain R1-KGM (Homo sapiens, UniProt Q14671 828-1176, S863K;R864G;Q867M)
# Procedure, shortened: as §1
# PUM1 PUF domain R3-FCE = PUM1 PUF domain R3-FCE (Homo sapiens, UniProt Q14671 828-1176, C935F;R936C;Q939E)
# Procedure, shortened: as §1
# PUM1 PUF domain R5-LHP = PUM1 PUF domain R5-LHP (Homo sapiens, UniProt Q14671 828-1176, C1007L;R1008H;Q1011P)
# Procedure, shortened: as §1
sequence,measurement,setting,value
GGCUAGAACUAGUGGAUCCCCCGGCGCCCGGCGGCUCGAGCCCGGGUAAGUGUAAAGAGUCUGCAUGCCGCCGGGCGCCAUGCCUGCAGGUCGACUCUAGAAAACAUG,binding signal,PUM1 PUF domain R2-KRG,4.1 log2 enrichment (interaction score)
GGCUAGAACUAGUGGAUCCCCCGGCGCCCGGCGGCUCGAGCCCGGGUAAGUCUAAAUAGUCUGCAUGCCGCCGGGCGCCAUGCCUGCAGGUCGACUCUAGAAAACAUG,binding signal,PUM1 PUF domain R7-KYN,3.09 log2 enrichment (interaction score)
GGCUAGAACUAGUGGAUCCCCCGGCGCCCGGCGGCUCGAGCCCGGGUAAGUGUAAAUAGUCUGCAUGCCGCCGGGCGCCAUGCCUGCAGGUCGACUCUAGAAAACAUG,binding signal,PUM1 PUF domain R3-IRT,4.08 log2 enrichment (interaction score)
same,binding signal,PUM1 PUF domain R6-IYL,4.93 log2 enrichment (interaction score)
GGCUAGAACUAGUGGAUCCCCCGGCGCCCGGCGGCUCGAGCCCGGGUAAGUGUAUAUAGUCUGCAUGCCGCCGGGCGCCAUGCCUGCAGGUCGACUCUAGAAAACAUG,binding signal,PUM1 PUF domain R4-DWR,5.3 log2 enrichment (interaction score)
GGCUAGAACUAGUGGAUCCCCCGGCGCCCGGCGGCUCGAGCCCGGGUAAGUGUACAUAGUCUGCAUGCCGCCGGGCGCCAUGCCUGCAGGUCGACUCUAGAAAACAUG,binding signal,PUM1 PUF domain R4-DWR,6.69 log2 enrichment (interaction score)
GGCUAGAACUAGUGGAUCCCCCGGCGCCCGGCGGCUCGAGCCCGGGUAAGUUUAAAUAGUCUGCAUGCCGCCGGGCGCCAUGCCUGCAGGUCGACUCUAGAAAACAUG,binding signal,PUM1 PUF domain R7-LSS,2.47 log2 enrichment (interaction score)
GGCUAGAACUAGUGGAUCCCCCGGCGCCCGGCGGCUCGAGCCCGGGUAAGUGUAAAUCGUCUGCAUGCCGCCGGGCGCCAUGCCUGCAGGUCGACUCUAGAAAACAUG,binding signal,PUM1 PUF domain R1-KGM,2.83 log2 enrichment (interaction score)
GGCUAGAACUAGUGGAUCCCCCGGCGCCCGGCGGCUCGAGCCCGGGUAAGUGUAAAUUGUCUGCAUGCCGCCGGGCGCCAUGCCUGCAGGUCGACUCUAGAAAACAUG,binding signal,PUM1 PUF domain R1-KGM,0.32 log2 enrichment (interaction score)
GGCUAGAACUAGUGGAUCCCCCGGCGCCCGGCGGCUCGAGCCCGGGUAAGUGUAAGUAGUCUGCAUGCCGCCGGGCGCCAUGCCUGCAGGUCGACUCUAGAAAACAUG,binding signal,PUM1 PUF domain R3-FCE,3.54 log2 enrichment (interaction score)
GGCUAGAACUAGUGGAUCCCCCGGCGCCCGGCGGCUCGAGCCCGGGUAAGUGUUAAUAGUCUGCAUGCCGCCGGGCGCCAUGCCUGCAGGUCGACUCUAGAAAACAUG,binding signal,PUM1 PUF domain R5-LHP,3.09 log2 enrichment (interaction score)
